KCNQ2 pot: potentiators of rat KCNQ2 potassium channel | O88943 | CHO-K1 KCNQ2, FluxOR thallium flux fluorescence; active compounds read high | B-score at 10 µM | 0.54% of 310,000 active;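 active = fluorescence ratio B-score at least 3 SD of library B-scores, with initial fluorescence B-score within 3 of them, cut at about 5.3 in these data; same plate scores as AID 2156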;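 note: B-score of peak minus minimum over baseline fluorescence ratio after K+ and Tl+ stimulus; positive B-score means potentiation of KCNQ2 with more thallium influx and brighter signal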
KCNQ2 block: inhibitors of rat KCNQ2 potassium channel; O88943; CHO-K1 KCNQ2, FluxOR thallium flux, 20 min; active compounds read low; B-score at 10 µM; 1.1% of 310,000 active;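 active = fluorescence ratio B-score at most minus 3 library SDs, with starting brightness B-score within 2 library SDs, cut at about -5.5 in these data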
Kir21 confirm: confirmation of mouse Kir2.1 potassium channel inhibitors; shares compounds with KCNQ2 pot; Kir2.1-expressing cells, FluxOR thallium flux fluorescence; active compounds read low; Tl flux remaining, % of negative control (active compounds read low), % at 10 µM; 41% of 2,300 active; AID 2032;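 active = Primary-screen hit whose thallium flux fell at least 3 control SD below untreated wells in both duplicates, with normal baseline fluorescence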;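 note: 0% = blank wells without stimulus and 100% = stimulated no-compound controls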
HEK293 ctr: alters thallium flux in parental HEK293 cells, Kir2.1 counter-screen | AID 2105 | shares compounds with KCNQ2 pot | FluxOR thallium flux fluorescence; 0% = unstimulated blank wells | 19% of 2,300 active | FluxOR signal as % of negative control (100 = no effect), % at 10 µM;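 active = dye signal at least 3 control SD above or below untreated wells in both duplicates, raw fluorescence within 3, either direction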;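 note: percent is based on the flux ratio of peak minus minimum fluorescence over baseline F0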
CHO-K1 Tl ctr: parental CHO-K1 activity in KCNQ2 potentiator counter-screen | shares compounds with KCNQ2 pot | parental CHO-K1 cells, FluxOR thallium flux fluorescence; zero = vehicle mean+3SD, 100% = vehicle-minus-blank window | activity increase over 3SD of controls, % at 10 µM | 43% of 1,200 active | AID 2282;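 active = signal rise of at least 3 SD above the untreated control mean, in both duplicate wells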;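 note: counter screen of KCNQ2 potentiator hits so any rise reflects channel-independent effects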
KCNQ1 sel pot: human KCNQ1 counter-target activity of KCNQ2 potentiators. AID 2283. activation over 3SD threshold, % at 10 µM. shares compounds with KCNQ2 pot. 28% of 1,200 active. CHO KCNQ1 stable, FluxOR thallium flux fluorescence; beyond 3SD, as % of vehicle-control signal;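 active = fluorescence ratio rise of at least 3 SD of vehicle wells above their mean, in both replicate wells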;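 note: 0% = vehicle mean plus 3 SD and 100% = vehicle minus unstimulated blank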
Target sequence (P51787 whole entry, looked up): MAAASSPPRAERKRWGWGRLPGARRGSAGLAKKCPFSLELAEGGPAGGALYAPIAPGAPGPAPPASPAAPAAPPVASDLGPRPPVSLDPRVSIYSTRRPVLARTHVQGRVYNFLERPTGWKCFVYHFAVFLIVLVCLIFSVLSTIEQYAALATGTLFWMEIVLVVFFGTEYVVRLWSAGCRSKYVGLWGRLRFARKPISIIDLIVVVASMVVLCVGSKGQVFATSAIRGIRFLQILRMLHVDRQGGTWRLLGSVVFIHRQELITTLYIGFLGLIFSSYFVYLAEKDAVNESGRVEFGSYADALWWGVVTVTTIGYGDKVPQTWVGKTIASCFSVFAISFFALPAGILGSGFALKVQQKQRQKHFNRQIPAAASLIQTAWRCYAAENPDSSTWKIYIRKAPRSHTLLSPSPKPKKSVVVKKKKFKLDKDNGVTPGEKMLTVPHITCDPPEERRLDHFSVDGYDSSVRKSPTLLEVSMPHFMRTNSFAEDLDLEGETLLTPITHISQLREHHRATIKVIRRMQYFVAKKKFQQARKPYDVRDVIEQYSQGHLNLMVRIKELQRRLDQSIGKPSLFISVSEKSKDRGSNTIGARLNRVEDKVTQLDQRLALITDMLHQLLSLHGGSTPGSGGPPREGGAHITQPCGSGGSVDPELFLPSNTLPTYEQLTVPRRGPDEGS
KCNQ2 pot confirm: confirmation of rat KCNQ2 potassium channel potentiators. 68% of 1,200 active. CHO-KCNQ2 cells, FluxOR thallium flux fluorescence. shares compounds with KCNQ2 pot. potentiation, less the hit threshold, % at 10 µM;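 active = fluorescence ratio rising 3 SD or more over the vehicle control mean in both replicates, plus primary screen hit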;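 note: peak minus minimum thallium fluorescence divided by baseline after K/Tl stimulus; 0% = vehicle mean plus 3 SD and 100% = vehicle minus unstimulated blank difference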
Kir2-1 sel: selectivity of KCNQ2 potentiators: effect on mouse Kir2.1; shares compounds with KCNQ2 pot; HEK293 Kir2.1, FluxOR thallium flux fluorescence; activity over 3SD threshold, % at 10 µM; 2% of 1,200 active;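 active = fluorescence ratio rise of at least 3 SD above the vehicle-control mean, seen in both replicates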;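 note: 0% = vehicle mean plus 3 SD and 100% = vehicle minus no-stimulus blank window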
KCNQ2 W236L MoA: rat KCNQ2 W236L mutant potentiation by KCNQ2 potentiators | shares compounds with KCNQ2 pot | CHO KCNQ2-W236L, automated patch clamp current | current increase over 3SD of negative controls (%), active compounds read high, % at 25 µM | 10% of 940 active;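 active = current increase at least 3 SD of the untreated controls above them in both duplicate recordings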
* = called active by the depositor; i = inactive; . = not tested or not shown. Most compounds without a hit are left out; they make up all but 1.6% or so of the library.

SMILES | KCNQ2 pot | KCNQ2 block | Kir21 confirm | HEK293 ctr | others
CC(NCCCOc1cccc2ccccc12)c1ccccc1 (configuration not stated) | . | i | 14%* | i
Cc1cc(C)n(/N=C/c2cc(Cl)cc(Cl)c2O)c(=O)c1 | 9.8* | i | i | i | CHO-K1 Tl ctr=-14;KCNQ1 sel pot=39*;KCNQ2 pot confirm=-13;Kir2-1 sel=-41
Cc1cc2c(ncn2C(C)C)c(NS(=O)(=O)c2ccc(F)cc2)c1C | 5.3* | i | i | i | CHO-K1 Tl ctr=-15;KCNQ1 sel pot=9.7*;KCNQ2 pot confirm=4.3*;Kir2-1 sel=-41;KCNQ2 W236L MoA=i
Cc1cc(C)c(-c2cc(NC(=O)COC(=O)c3ccc(CO)cc3)n(-c3ccccc3)n2)cc1C | . | i | . | .
CC(C)CN(C(=O)COC(=O)Cc1n[nH]c(=O)c2ccccc12)C1CCS(=O)(=O)C1 (configuration not stated) | . | i | . | .
CCOC(=O)c1ccc(NC(=O)NC2CC3CCC(C2)N3)cc1 (configuration not stated) | . | i | . | .
CCOC(=O)C1CCN(C(=O)C2c3ccccc3C(=O)N(C)C2c2ccc(OC)cc2)CC1 (configuration not stated) | . | i | . | .
NC(=O)C(c1ccc(Cl)cc1)c1ncc(C(F)(F)F)cc1Cl (configuration not stated) | 3.4 | i | . | .
Cc1ccc(C(=O)NNC(=S)NC(=O)c2ccccc2)cc1 | 1.1 | i | i | i
COCCOC(=O)/C(=C/c1ccc(OC(=O)c2ccccc2)cc1)C(C)=O | 0.27 | i | . | .
CN(CCOCCOc1ccc2ccccc2c1)Cc1ccccc1 | . | i | 17%* | i
COCCNC(=O)/C(C#N)=C/c1cccc(/C=C(\C#N)C(=O)NCCOC)c1 | 9.3* | i | i | i | CHO-K1 Tl ctr=-7;KCNQ1 sel pot=2.5*;KCNQ2 pot confirm=1.3*;Kir2-1 sel=-30;KCNQ2 W236L MoA=9.2%*
Clc1cccc(CSc2nccn2-c2ccccc2)c1 | . | i | 64%* | i
CC(NC(=O)CCc1ccccc1)c1ccc2c(c1)OCO2 (configuration not stated) | 8.5* | i | i | i | CHO-K1 Tl ctr=-3;KCNQ1 sel pot=-8;KCNQ2 pot confirm=45*;Kir2-1 sel=-47;KCNQ2 W236L MoA=i
CCCC(c1nnnn1CS(=O)(=O)c1ccc(C)cc1)N1CCN(CC)CC1 (configuration not stated) | 5.5* | i | i | i | CHO-K1 Tl ctr=32*;KCNQ1 sel pot=-8;KCNQ2 pot confirm=0.3*;Kir2-1 sel=-28;KCNQ2 W236L MoA=i
O=C(CCc1ccccc1)NC1CCSC1=O (configuration not stated) | 0.52 | i | . | .
C=CCNc1nc(NCc2ccccc2)nc(OCC)n1 | . | i | . | .
COc1ccc(-c2cc(C(=O)Nc3ccc(Cl)cc3Cl)c3ccccc3n2)cc1OC | . | i | . | .
CCC(C)N(C(=O)c1csnn1)C(C(=O)NC1CCCC1)c1c(F)cccc1Cl (configuration not stated) | . | i | . | .
CN(C)CCNC(=O)/C(=C/c1ccc(-c2ccc(Cl)cc2)o1)NC(=O)c1ccccc1 | . | i | . | .
COc1cc(-c2ccc3oc(-c4ccsc4)c(C#CC4(O)CCCCC4)c3c2)cc(OC)c1OC | . | i | . | .
COc1ccc(C(=O)Nc2ccccc2C(N)=O)cc1 | 0.25 | i | . | .
CN(C)c1nnnn1Cc1ccccc1 | . | i | . | .
CCN1CCCC1CNC(=O)c1ccc(Sc2ccccc2Cl)c([N+](=O)[O-])c1 (configuration not stated) | . | i | . | .
Cc1cccc(NC(=O)CC(=O)Nc2cccc(C)c2)c1 | . | i | . | .
O=C(C(c1ccccc1)N1CCOCC1)N1CCOCC1 (configuration not stated) | 0.24 | i | . | .
COc1ccc(Nc2nc(N3CCN(S(C)(=O)=O)CC3)nc3ccccc23)c(OC)c1 | . | i | . | .
COc1cc(/C=C2\SC(=S)NC2=O)ccc1OS(=O)(=O)c1ccccc1 | 41* | i | i | i | CHO-K1 Tl ctr=-7;KCNQ1 sel pot=-12;KCNQ2 pot confirm=91*;Kir2-1 sel=-44;KCNQ2 W236L MoA=i
COC(=O)c1cc(F)c(-n2cncn2)c(F)c1 | 0.25 | i | . | .

Screening results from PubChem BioAssay.
